Source: PubChem BioAssay (NCATS)
Results filed as inconclusive are left out. Activity calls are given as the source filed them. Unless noted, calls follow the shape of the dose curve; as a rule, active = well fitted curve in the direction sought with a large enough effect in the repeat runs; inconclusive = weak or mixed curves; inactive = no such curve, though single readings can be large; an effect the other way counts as inactive or inconclusive.

How the values were obtained:
[1] = target: Cytochrome P450 2D6 (Homo sapiens) (UniProt P10635); experiment: Cytochrome P450 family 2 subfamily D member 6 (CYP2D6) small molecule antagonists: luciferase biochemical (cell-free) qHTS assay (AID 1645840); also: nearly all actives have a fitted effect of over 55% in size; also: potency is read from the fitted curve at half-maximal effect; as to activity change, negative = inhibition: % is scaled to controls: 0 for no effect and ±100 for the full control effect
How it was run: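 P450-Glo CYP2D6 system: proluciferin substrate converted by enzyme to luciferin, read by luminescence proportional to activity. Enzyme-substrate mix with compound 10 min at room temperature, then NADPH regeneration 1 h before detection reagent.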

[2] = Confirmation and Secondary Assay for Modulators of Hemoglobin Beta Chain Splicing at IVS2 705 locus (AID 930; active = well fitted curve in the direction sought with a large enough effect; an effect the other way counts as inactive or inconclusive;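 also: HeLa cells stably expressing the EGFP-705 splicing reporter; GFP fluorescence per well restored by corrected splicing of the IVS2-705 intron in EGFP; % of control where 0% means no effect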)
How it was run: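 Secondary splice-site specificity test uses HeLa expressing CMV-driven EGFP interrupted by IVS2-705; cells were treated 2 days at 37C with 500 nM antisense PNA as positive control.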

[3] = qHTS Assay for Lipid Storage Modulators (AID 1519; calls by dose curve; as to activity change, negative = inhibition: % is scaled to controls: 0 for no effect and ±100 for the full control effect); settings: Drosophila S3 cells, BODIPY lipid droplet/cell ratio, laser cytometry, cells loaded with oleic acid; for activity change, negative = inhibition: at 57.5 µM (top of the series)
How it was run: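 Cells seeded at 5,000 per well were treated with compounds over a concentration series and loaded with oleic acid (400 uM, as added). Lipid droplet fluorescence (488 nm excitation, 500-530 nm channel) was read by laser-scanning cytometry and normalized to 20 uM Triacsin C.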

[4] = Confirmation and Secondary Assay for Modulators of Hemoglobin Beta Chain Splicing at IVS2 654 locus (AID 910; active = well fitted curve in the direction sought with a large enough effect; an effect the other way counts as inactive or inconclusive;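 also: HeLa cells stably carrying EGFP split by mutant beta-globin IVS2-654 intron; per-well total GFP intensity by laser scanning cytometry after 2-day treatment; % of control where 0% means no effect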)
How it was run: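 Readout: per-well total peak green fluorescence (488 nm ex, 500–520 nm em) from objects 5–250 µm, reflecting correct splicing of an EGFP-654 reporter. Compounds were applied for 2 days at 37 °C to overnight-plated HeLa EGFP-654 cells; controls were DMSO and 500 nM IVS2-654 PNA.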

[5] = target: Cytochrome P450 2C9 (Homo sapiens) (UniProt P11712); experiment: Cytochrome P450 family 2 subfamily C member 9 (CYP2C9) small molecule antagonists: luciferase biochemical (cell-free) qHTS assay (AID 1645842); also: potency is read from the fitted curve at half-maximal effect; nearly all actives have a fitted effect of over 55% in size
How it was run: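 P450-Glo CYP2C9 system: proluciferin substrate with enzyme in mix containing 0.4% BSA, 10 min at room temperature, then NADPH regeneration solution added and incubated 1 h at 37C. Detection reagent stopped reaction; luminescence read after 20 min as RLU.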

[6] = target: Cytochrome P450 3A4 (Homo sapiens) (UniProt P08684); experiment: Cytochrome P450 family 3 subfamily A member 4 (CYP3A4) small molecule antagonists: luciferase qHTS assay (AID 1645841); also: nearly all actives have a fitted effect of over 45% in size; also: potency is read from the fitted curve at half-maximal effect
How it was run: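 Luminescent CYP3A4 activity readout: compounds plus enzyme-substrate mix 10 min at room temperature, reaction started with NADPH regenerating system for 1 h, stopped with detection reagent, read after 20 min. Ketoconazole served as control.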

[7] = measured here: cell count channel max response
[8] = measured here: lipid channel max response

Cytochrome P450 2C9 (Homo sapiens), sequence (P11712 whole entry, looked up): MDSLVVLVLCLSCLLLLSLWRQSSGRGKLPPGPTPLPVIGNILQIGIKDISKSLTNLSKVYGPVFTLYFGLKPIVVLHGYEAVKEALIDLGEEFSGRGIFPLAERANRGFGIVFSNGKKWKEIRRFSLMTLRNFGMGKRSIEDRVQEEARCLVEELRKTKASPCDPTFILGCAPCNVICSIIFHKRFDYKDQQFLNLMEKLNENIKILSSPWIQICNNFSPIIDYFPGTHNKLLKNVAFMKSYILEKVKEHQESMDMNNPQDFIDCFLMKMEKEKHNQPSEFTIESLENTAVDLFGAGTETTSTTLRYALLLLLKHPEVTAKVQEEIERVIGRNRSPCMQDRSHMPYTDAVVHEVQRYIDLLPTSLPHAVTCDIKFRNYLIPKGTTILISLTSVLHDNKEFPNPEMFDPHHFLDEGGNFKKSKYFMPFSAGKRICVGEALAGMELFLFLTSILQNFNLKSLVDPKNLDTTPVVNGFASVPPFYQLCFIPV
Cytochrome P450 2D6 (Homo sapiens), sequence (P10635 whole entry, looked up): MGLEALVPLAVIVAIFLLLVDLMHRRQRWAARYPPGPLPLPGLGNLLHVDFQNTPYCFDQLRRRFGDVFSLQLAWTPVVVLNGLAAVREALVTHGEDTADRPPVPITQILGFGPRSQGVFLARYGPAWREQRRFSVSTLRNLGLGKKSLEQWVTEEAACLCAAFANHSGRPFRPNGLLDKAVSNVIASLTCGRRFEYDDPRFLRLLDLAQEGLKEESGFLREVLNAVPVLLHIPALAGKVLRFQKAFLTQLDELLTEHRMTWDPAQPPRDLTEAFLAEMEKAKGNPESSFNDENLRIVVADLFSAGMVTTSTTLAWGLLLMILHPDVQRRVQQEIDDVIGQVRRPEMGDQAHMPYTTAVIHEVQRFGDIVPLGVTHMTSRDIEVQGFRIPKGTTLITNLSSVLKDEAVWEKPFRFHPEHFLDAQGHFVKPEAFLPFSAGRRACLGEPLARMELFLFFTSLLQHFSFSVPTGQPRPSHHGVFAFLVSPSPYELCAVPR
Cytochrome P450 3A4 (Homo sapiens), sequence (P08684 whole entry, looked up): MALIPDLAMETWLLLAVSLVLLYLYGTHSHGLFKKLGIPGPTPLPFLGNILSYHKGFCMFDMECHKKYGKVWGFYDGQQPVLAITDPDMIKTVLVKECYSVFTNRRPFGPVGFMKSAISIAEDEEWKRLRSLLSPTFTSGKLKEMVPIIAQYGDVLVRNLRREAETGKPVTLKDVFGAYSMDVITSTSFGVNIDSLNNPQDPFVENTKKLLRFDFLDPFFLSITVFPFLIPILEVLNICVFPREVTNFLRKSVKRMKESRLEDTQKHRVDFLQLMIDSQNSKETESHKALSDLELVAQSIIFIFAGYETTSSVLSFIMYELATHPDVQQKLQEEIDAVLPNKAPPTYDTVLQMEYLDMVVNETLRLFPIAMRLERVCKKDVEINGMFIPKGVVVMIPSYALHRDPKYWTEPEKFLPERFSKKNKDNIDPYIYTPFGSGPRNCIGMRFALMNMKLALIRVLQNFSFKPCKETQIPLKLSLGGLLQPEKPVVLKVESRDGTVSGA

With `Cc1nn(CC(=O)NCCc2ccccc2)c(=O)c2c1sc1ccccc12` the Potency [1] was 12 µM (active).

In the case of `Cc1nc2c3ccccc3nc(NNC(=O)CCC(=O)N3CCN(c4ccccc4)CC3)n2n1`, the Potency [1] is reported as “inactive”.

For `O=C(O)c1cc(O)c2c(O)c3c(O[C@@H]4O[C@H](CO)[C@@H](O)[C@H](O)[C@H]4O)cccc3c(-c3c4cc(C(=O)O)cc(O)c4c(O)c4c(O[C@@H]5O[C@H](CO)[C@@H](O)[C@H](O)[C@H]5O)cccc34)c2c1`, the Potency [1] was 15.1 µM (active).

In the case of `CC(O)CNC(=O)C(=O)Nc1c2c(nn1-c1ccc(Cl)cc1)CSC2` (stereo not given), the Potency [1] is reported as “inactive”.

In the case of `COC(=O)[C@H]1C(OC)[C@@H](OC(=O)c2cc(OC)c(OC)c(OC)c2)C[C@@H]2CN3CCc4c([nH]c5cc(OC)ccc45)[C@H]3C[C@H]21` (stereo not given in full), the Potency [2] is reported as “inactive”, the activity change, negative = inhibition [3] is reported as 8.9% (inactive) and the max response [3, 7] is reported as 4.56%. The max response [3, 8] was 13.7%.

With `COc1ccc(-c2nc3n(n2)C(c2ccc(OC)c(OC)c2)C(C(=O)Nc2cccnc2)=C(C)N3)cc1` (stereo not given) the Potency [1] was “inactive”.

In the case of `Cc1[nH]n2c(=O)cc(-c3ccccc3Cl)nc2c1-c1ccccc1`, the Potency [1] is reported as 16.9 µM (active).

With `COc1ccc(Br)c2c1-c1nc(NC(=O)c3cccc(C)c3)sc1C2` the Potency [1] was “inactive”.

In the case of `NCCOCCOCCOCCOCCN1CCN(C(c2ccc(Cl)cc2)c2ccc(Cl)cc2)CC1`, the Potency [1] is reported as 6.74 µM (active).

With `CC1=C(C(=O)O)N2C(=O)C(NC(=O)C(N)c3ccccc3)C2SC1` (stereo not given) the Potency [2] was “inactive”, the activity change, negative = inhibition [3] was 9.95% (inactive) and the max response [3, 7] was 9.88%. The max response [3, 8] was 24.8%.

With `CCc1ccc(C(=O)c2cn(CC(=O)Nc3ccc(OC)c(OC)c3)c3ccc(C)cc3c2=O)cc1` the Potency [1] was “inactive”.

With `CC(=O)C1(O)Cc2c(O)c3c(c(O)c2C(OC2CC(N)C(O)C(C)O2)C1)C(=O)c1ccccc1C3=O` (stereo not given) the Potency [1] was 12 µM (active).

For `CC12CCC3(C)C(=CC(=O)[C@@H]4C5(C)CC[C@H](O[C@H]6O[C@H](C(=O)O)C(O)C(O)[C@H]6O[C@@H]6O[C@H](C(=O)O)C(O)C(O)C6O)C(C)(C)[C@@H]5CCC43C)[C@@H]1C[C@@](C)(C(=O)O)CC2` (stereo not given in full), the Potency [1] was “inactive”.

With `Cc1onc(-c2c(F)cccc2Cl)c1C(=O)Cl` the Potency [1] was “inactive”.

For `Cc1ccccc1CNC(=O)CCCn1c(=O)c2cccn2c2cccnc21`, the Potency [1] was 8.49 µM (active).

In the case of `CC(=O)c1c(O)c(C)c(O)c2c1OC1=CC(=O)C(C(C)=O)C(=O)C12C` (stereo not given), the Potency [4] is reported as “inactive”, the Potency [2] is reported as “inactive” and the activity change, negative = inhibition [3] is reported as 6.96% (inactive). The max response [3, 7] was 24.8% and the max response [3, 8] was 22.6%.

For `CC(C)CCn1c(CN2CCN(C(=O)C(C)C)CC2)nc2c1c(=O)n(C)c(=O)n2C`, the Potency [1] was “inactive”.

With `CN(C)[S+](=O)([O-])c1ccc([S+](=O)([O-])N(Cc2cccs2)Cc2ccccc2Cl)cc1` the Potency [1] was 1.9 µM (active) and the Potency [5] was 3.79 µM (active).

In the case of `CCC(C)Nc1cc(C(=O)NC2CC3CCC(C2)N3c2ccc(C(=O)C3CC3)cn2)c(C)cc1C(N)=O` (stereo not given), the Potency [1] is reported as “inactive” and the Potency [5] is reported as 8.49 µM (active).

With `C[C@H](O[C@H]1OCCN(Cc2n[nH]c(=O)[nH]2)[C@H]1c1ccc(F)cc1)c1cc(C(F)(F)F)cc(C(F)(F)F)c1` the Potency [1] was 10.7 µM (active) and the Potency [5] was 9.52 µM (active).

For `Cc1cc(NC(=O)C2CCN(S(=O)(=O)c3ccc4[nH]c(=O)oc4c3)CC2)ccc1Br`, the Potency [1] was 16.9 µM (active) and the Potency [5] was 0.425 µM (active).

For `Cc1ccc(-n2nc3c(N4CCCC(C(=O)NCc5ccccc5C)C4)nnc(C)c3c2C)cc1` (stereo not given), the Potency [1] was 9.52 µM (active), the Potency [6] was 1.69 µM (active) and the Potency [5] was 2.68 µM (active).

For `CC(C)OCc1cc(CN2CCN(c3ccccc3)CC2)c(O)c2ncccc12`, the Potency [1] was “inactive” and the Potency [6] was “inactive”.

With `CC(=O)Nc1ccc(C)cc1-c1nc2ccccc2n(CC(=O)Nc2cc(Cl)ccc2C)c1=O` the Potency [1] was 0.338 µM (active) and the Potency [5] was 3.01 µM (active).

In the case of `CC1CCCCC1N(Cc1ccccc1)[S+](=O)([O-])c1ccc([S+](=O)([O-])N(C)C)cc1` (stereo not given), the Potency [1] is reported as “inactive”.

With `COc1ccc(C(Nc2ccccn2)c2ccc3ccc(C)nc3c2O)cc1C` (stereo not given) the Potency [1] was 21.3 µM (active) and the Potency [5] was 2.68 µM (active).
